Calls of active or inactive are those of the source. Rule for the calls: active = hit-call score of the fitted dose curve at least 0.9, where 1 is the maximum; inactive = score below 0.9.
Experiment: ATG_FoxO_CIS: Attagene CIS-FACTORIAL HepG2 Assay for human Forkhead box O (FoxO) (AID 2282943)
Conditions: HepG2 Attagene cis-reporter, FoxO element, mRNA; actives raise or lower the signal
Protocol: ATG_CIS is a cell-based, multiplexed-readout assay that uses HepG2, a human liver cell line, with measurements taken at 24 hours after chemical dosing in a 24-well plate.ATG_FoxO_CIS is one of 52 assay component(s) measured or calculated from the ATG_CIS assay. It is designed to make measurements of mRNA induction, a form of inducible reporter, as detected with fluorescence intensity signals by Reverse transcription polymerase chain reaction (RT-PCR) and Capillary electrophoresis technology.Data from the assay component ATG_FoxO_CIS was analyzed into 1 assay endpoint. This assay endpoint, ATG_FoxO_CIS, was analyzed with bidirectional fitting relative to DMSO as the negative control and baseline of activity. Using a type of inducible reporter, measures of mRNA for gain or loss-of-signal activity can be used to understand the reporter gene at the transcription factor-level as they relate to the gene FOXO1 and FOXO3. Furthermore, this assay endpoint can be referred to as a primary readout, because this assay has produced multiple assay endpoints where this one serves a reporter gene function. To generalize the intended target to other relatable targets, this assay endpoint is annotated to the dna binding intended target family, where the subfamily is forkhead box protein.
Human liver HepG2 cells are transiently transfected with multiple reporter transcription units (MRTUs) in 6-well plates using FuGene 6 reagent (Roche; 3 ml FuGene/1 mg DNA). The MRTU constructs are regulated by a cis-regulating element (promoter). […] A major difference between the CIS and TRANS system is that in CIS activities of endogenous TFs are measured, whereas the TRANS assay evaluates changes in activities of exogenous, chimeric NR-Gal4 proteins. […] At the end of 24 hour incubation, total RNA was isolated using TriZol reagent (Invitrogen). The isolated RNA is then reverse-transcribed using oligo(dT) primer and Mo-MLV reverse transcriptase (Invitrogen) with DNAse I (Ambion) treatment for 30 min. The one-tenth of the produced cDNA was amplified by PCR using Taq DNA polymerase (Invitrogen) and two reporter sequence-specific primers. The PCR products were fluorescently labeled by primer extension with 6-arboxyfluorescein (6-FAM) 5'-labeled reporter sequence-specific primer (2 min at 95 C, 20 s at 68 C and 10 min at 72 C) and these products were digested with 5U of HpaI (New England Biolabs) for 2h at 37 C. The fragments were purified using Qiaquick PCR columns (Qiagen), analyzed on an ABI 3130xL genetic analyzer (Applied Biosystems) with peak positions identified by using a set of X-rhodamine (ROX)-labeled MapMarker1000 molecular weight standards (BioVentures). The raw capillary electrophoresis data was processed using Attagraph software (Attagene).

Question: With `Cc1cc(-c2cc(C)c(N)c(C)c2)cc(C)c1N` as the molecule, how does the outcome read?
Answer: The outcome was “inactive”.

Question: Which outcome does the source give for `Cc1cccc(C)c1NC(=O)CN1CCCC1=O` here?
Answer: Its outcome is “inactive”.

Question: For `Cc1ccc(OP(=O)(Oc2ccc(C)cc2C)Oc2ccc(C)cc2C)c(C)c1`, which outcome is on record?
Answer: The outcome was “inactive”.

Question: For `CCOP(=S)(OCC)OP(=S)(OCC)OCC`, which outcome is on record?
Answer: The outcome was “inactive”.

Question: Which outcome does the source give for `O=C(Cc1ccccc1)OCCc1ccccc1` here?
Answer: Its outcome is “inactive”.

Question: For `CCCCC(CC)COC(=O)Cl` (stereo not given), which outcome is on record?
Answer: Its outcome is “inactive”.

Question: For `CC(=Cc1ccccc1)[N+](=O)[O-]`, which AC50 is on record?
Answer: The AC50 was 11.1 µM (active).

Question: For `O=C(CCl)Nc1ccccc1`, which AC50 is on record?
Answer: Its AC50 is 83.2 µM (active).

Question: For `C=CC(Cl)CCl` (stereo not given), which outcome is on record?
Answer: Its outcome is “inactive”.

Question: For `C[CH2][Hg][S]c1ccccc1C(=O)O`, which AC50 is on record?
Answer: The AC50 was 2.29 µM (active).

Question: With `CCNc1nc(NCC)nc(SC)n1` as the molecule, how does the outcome read?
Answer: The outcome was “inactive”.

Question: For `O=C(O)c1cc(I)cc(I)c1I`, which outcome is on record?
Answer: Its outcome is “inactive”.

Question: With `C=CCOC(N)=O` as the molecule, how does the outcome read?
Answer: Its outcome is “inactive”.

Question: Which outcome does the source give for `CC(C)[C@@H](Nc1ccc(C(F)(F)F)cc1Cl)C(=O)OC(C#N)c1cccc(Oc2ccccc2)c1` (stereo not given in full) here?
Answer: The outcome was “inactive”.

Question: Which outcome does the source give for `CC1(C)[C@H](/C=C2\CCSC2=O)[C@@H]1C(=O)OCc1coc(Cc2ccccc2)c1` here?
Answer: The outcome was “inactive”.

Question: Which outcome does the source give for `CCCCC(CC)C(=O)Cl` (stereo not given) here?
Answer: The outcome was “inactive”.

Question: With `Clc1cnc(Oc2ccc(Oc3ncc(Cl)cc3Cl)cc2)c(Cl)c1` as the molecule, how does the outcome read?
Answer: Its outcome is “inactive”.

Question: Which outcome does the source give for `CNC(=O)N(C)c1nc2ccccc2s1` here?
Answer: The outcome was “inactive”.

Question: With `C=CCc1ccccc1O` as the molecule, how does the outcome read?
Answer: The outcome was “inactive”.

Question: For `O=S(=O)(c1ccc(Cl)cc1)c1cc(Cl)c(Cl)cc1Cl`, which outcome is on record?
Answer: Its outcome is “inactive”.

Question: With `CC(C)(C#N)N=NC(C)(C)C#N` as the molecule, how does the outcome read?
Answer: Its outcome is “inactive”.

Question: For `C#C[C@]1(O)CC[C@H]2[C@@H]3CCC4=CC(=O)CC[C@]4(C)[C@H]3CC[C@@]21C`, which outcome is on record?
Answer: Its outcome is “inactive”.

Question: With `COC(=O)c1cc(Oc2ccc(Cl)cc2Cl)ccc1[N+](=O)[O-]` as the molecule, how does the outcome read?
Answer: The outcome was “inactive”.

Question: Which outcome does the source give for `CCCCCCCCCCBr` here?
Answer: Its outcome is “inactive”.

Question: With `CCOP(=S)(OCC)SCSc1cc(Cl)ccc1Cl` as the molecule, how does the outcome read?
Answer: Its outcome is “inactive”.

Question: With `O=C1C=CC(=O)c2ccccc21` as the molecule, how does the outcome read?
Answer: The outcome was “inactive”.

Question: For `Clc1cc(C(Cl)(Cl)Cl)cnc1Cl`, which outcome is on record?
Answer: Its outcome is “inactive”.

Question: Which outcome does the source give for `C=CC(=O)[O][Sn]([CH2]CCC)([CH2]CCC)[CH2]CCC` here?
Answer: The outcome was “inactive”.

Question: With `CCCCCCCCCCCCc1cccc(S(=O)(=O)O)c1` as the molecule, how does the outcome read?
Answer: Its outcome is “inactive”.

Question: For `Clc1cccc(Cl)c1`, which outcome is on record?
Answer: Its outcome is “inactive”.

Question: For `CCCCN(CCCC)C(=S)[S-].CCCCN(CCCC)C(=S)[S-].[Ni+2]`, which outcome is on record?
Answer: The outcome was “inactive”.

Question: For `Nc1ncn[nH]1`, which outcome is on record?
Answer: Its outcome is “inactive”.

Question: Which AC50 does the source give for `CCCCCCCCCCCCN(C)C` here?
Answer: The AC50 was 58.7 µM (active).

Question: For `Cc1cc(C)cc(C)c1`, which outcome is on record?
Answer: The outcome was “inactive”.

Question: For `COc1ccc([N+](=O)[O-])cc1O`, which outcome is on record?
Answer: Its outcome is “inactive”.

Question: Which outcome does the source give for `CCOc1ccc(N)cc1` here?
Answer: The outcome was “inactive”.

Question: For `Cc1c([N+](=O)[O-])c(C)c([N+](=O)[O-])c(C(C)(C)C)c1[N+](=O)[O-]`, which outcome is on record?
Answer: Its outcome is “inactive”.

Question: With `ClCc1ccccc1Cl` as the molecule, how does the outcome read?
Answer: Its outcome is “inactive”.

Question: Which outcome does the source give for `CC(F)(F)CC(F)(F)F` here?
Answer: The outcome was “inactive”.

Question: Which outcome does the source give for `OC(Cc1ccccc1Cl)(Cn1cncn1)C1(Cl)CC1` (stereo not given) here?
Answer: The outcome was “inactive”.
